Source: PubChem BioAssay AID504429 (National Center for Advancing Translational Sciences (NCATS), 2011)
This is one part of the list. Calls of active or inactive are those of the source.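 Rule for the calls: active = compounds whose dose response shows an inhibitor phenotype against the kinase Dyrk1b; inactive = compounds showing no inhibitor phenotype.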

biological target: Dual specificity tyrosine-phosphorylation-regulated kinase 1B (Homo sapiens) (UniProt Q9Y463); assay: Kinase Inhibition Study on Inhibitors of Dyrk1b (Reaction Biology data); settings: Recombinant Dyrk1b kinase assay, 10 uM ATP
Excerpt: NIH Molecular Libraries Probe Production Centers Network [MLPCN] NIH Chemical Genomics Center [NCGC] MLPCN Grant: 1R03MH084827-01 Assay Submitter (PI): Tom Misteli NCGC Assay Overview: Alternative splicing of pre-mRNAs plays a major role in the regulation of eukaryotic gene expression. Alternative splicing is now thought to be one of the primary reasons for the complexity of higher organisms leading to an average of three protein isoforms per gene. Aberrant splicing can lead to a number of diseases and is known to play a role in rare genetic diseases such as progeria syndrome. Hutchinson-Gilford Progeria Syndrome (HGPS) is a pediatric premature aging disease caused by a spontaneous mutation in the lamin A/C (LMNA) gene due to a single point mutation in the lamin A gene effecting 1 in 4 million people. To identify both specific splicing modulators of the lamin A gene as well as general splicing modulators, a cell-based HTS assay was developed using a minigene reporter system (AIDs, 1459 & 1487). […] The Clk family is part of the CMGC group of protein kinases which includes Dyrks and are essential kinases found in all eukaryotes. […] This AID is to summarize the activity of these analogs in Dyrk1b.
All kinase reactions were performed using 10 uM ATP in the assay. 100% activity was taken from kinase reactions with DMSO alone (the vehicle used for compound stock solutions).

Sequence of Dual specificity tyrosine-phosphorylation-regulated kinase 1B (Homo sapiens) (Q9Y463 whole entry, looked up, canonical isoform): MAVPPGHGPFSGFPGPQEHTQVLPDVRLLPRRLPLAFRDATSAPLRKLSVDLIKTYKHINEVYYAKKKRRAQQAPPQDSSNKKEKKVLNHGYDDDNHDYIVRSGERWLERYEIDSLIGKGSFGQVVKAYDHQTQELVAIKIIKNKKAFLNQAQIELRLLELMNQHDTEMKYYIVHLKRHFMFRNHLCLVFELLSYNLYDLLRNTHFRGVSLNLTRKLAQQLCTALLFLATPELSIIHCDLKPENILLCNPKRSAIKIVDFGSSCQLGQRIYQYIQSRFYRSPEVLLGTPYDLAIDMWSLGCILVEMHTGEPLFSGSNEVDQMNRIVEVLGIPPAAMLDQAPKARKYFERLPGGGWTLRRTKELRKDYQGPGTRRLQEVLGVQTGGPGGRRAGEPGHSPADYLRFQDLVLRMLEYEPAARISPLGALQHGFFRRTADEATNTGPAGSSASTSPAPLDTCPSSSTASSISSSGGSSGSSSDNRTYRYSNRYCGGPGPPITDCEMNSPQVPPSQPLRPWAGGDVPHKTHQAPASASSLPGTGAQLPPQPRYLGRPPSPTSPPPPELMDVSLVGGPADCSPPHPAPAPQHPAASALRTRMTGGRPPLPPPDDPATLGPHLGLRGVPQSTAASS

Potency, active:
c1nc(N2CCOCC2)c2cc(-c3ccc4c(c3)OCO4)ccc2n1 5.22 µM, CC(Nc1ncnc2ccc(-c3ccc4c(c3)OCO4)cc12)c1ccco1 (stereo not drawn) 8.14 µM, CN(Cc1cncn1C)c1ncnc2ccc(-c3ccc4c(c3)OCO4)cc12 15 µM
